Assay outcomes deposited in PubChem by several laboratories.
This is a sample that favours compounds with a hit; in the whole collection about 2.5% have one here.
MRP1 act: activators of MRP-1; H69AR cells + doxorubicin, viability rescue, CellTiter-Glo; viability increase, % at 10 µM; 140,000 compounds, 0.61% hits;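 active = viability gain under doxorubicin at or above a set limit, the compound median plus 3 SD, cut at about 4.7% in these data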;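 note: MRP-1 overexpressing cells given doxorubicin 25 µM after compound pretreatment; 18-22 h compound pretreatment then 72 h with doxorubicin before readout; 0% = doxorubicin-only wells and 100% = vehicle-treated cells without doxorubicin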
sdo1 growth: compounds rescuing growth of sdo1-depleted yeast, bone marrow failure model; 140,000 compounds, 0.21% hits; S. cerevisiae sdo1-depleted JHY4D growth rescue, OD600 30 h; hits give high values; pdr5 snq2 efflux-pump mutant strain; z-score at 10 µM; AID 817;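 active = z-score above 3 at both the 24 hr and the 30 hr optical density reads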;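 note: z-score against mean and SD of all compound wells on the same plate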
sEH inh: blocks human soluble epoxide hydrolase activity; 91,000 compounds, 0.34% hits; inhibition, % at 2 µM; P34913; recombinant human sEH enzymatic activity assay; in the data active = inhibition above about 80%
Target sequence (P34913 whole entry, looked up): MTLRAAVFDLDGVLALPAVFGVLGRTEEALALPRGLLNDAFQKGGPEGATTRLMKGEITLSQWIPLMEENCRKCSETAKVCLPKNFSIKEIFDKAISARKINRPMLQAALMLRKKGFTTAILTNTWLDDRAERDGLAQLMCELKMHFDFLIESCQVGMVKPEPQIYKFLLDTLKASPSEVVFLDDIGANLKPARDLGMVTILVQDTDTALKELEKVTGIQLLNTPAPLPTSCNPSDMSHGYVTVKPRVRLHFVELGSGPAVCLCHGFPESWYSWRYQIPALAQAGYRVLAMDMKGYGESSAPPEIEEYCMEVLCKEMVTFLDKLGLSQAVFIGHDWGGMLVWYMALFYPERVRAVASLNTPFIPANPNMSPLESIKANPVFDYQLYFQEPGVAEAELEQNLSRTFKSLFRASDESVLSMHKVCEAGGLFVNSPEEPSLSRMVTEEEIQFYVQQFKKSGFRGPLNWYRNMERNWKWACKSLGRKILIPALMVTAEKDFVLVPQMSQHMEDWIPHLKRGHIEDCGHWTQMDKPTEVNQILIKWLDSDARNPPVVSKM
sEH activator: increases human soluble epoxide hydrolase activity; purified human sEH enzymatic activity, activator screen; 91,000 compounds, 0.04% hits; activation, % at 2 µM; in the data active = activation above about 37%
Measles CPE: protection of cells from measles virus | Measles virus-infected cells, CPE protection, absorbance | protection (pct of control), % at 4 µM | 140,000 compounds, 1.5% hits | AID 841; in the data active = protection mostly above about 24%, no sharp cut-off; inactive = mostly below about 26%
MRP resist rev: MRP-mediated drug resistance reversal; H69AR cells + 2 uM doxorubicin, CellTiter-Glo, 72 h; differential viability (reversal), % at 10 µM; 85,000 compounds, 0.04% hits; AID 602;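 active = viability drop by adding the cancer drug above about 55%, with treated viability meeting a 40% cutoff, limit read from the data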;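 note: viability without doxorubicin minus viability with 2 µM doxorubicin for each compound; larger differential means the compound sensitizes cells more to doxorubicin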
Starred values were filed as active, the others as inactive; x = not tested or not shown; [ ] = another dose, or the depositor's remark.

SMILES | MRP1 act | sdo1 growth | sEH inh | sEH activator | Measles CPE | MRP resist rev
O=C(c1ccccc1C(=O)N(c1ccccc1)c1ccccc1)N1CCCCC1 | -2.6 | 1.4 | x | x | 8.8 | x
COc1ccc(/C=N/N2CCN(C)CC2)cc1O | -3.8 | 1.79 | -0.2 | 0.3 | 27.6* | x
CSc1nccc(-c2cc(Cl)sc2Cl)n1 | 0.5 | -1.16 | -4.3 | 1.5 | 19.5* | -10.6
O=C(NCCc1ccccc1)C(=O)c1c(-c2ccccc2)cc2ccccn12 | 8.3* | -0.51 | x | x | 4.7 | x
CCCCNC(=O)C(C#N)c1nc2ccccc2nc1N1CCN(c2ccccc2F)CC1 (stereo not given) | 1.7 | 0.5[10.2 µM] | 0.8 | -1.1 | 2.6 | 3.0
CCN(CC)C(=O)C(=O)c1c(-c2ccccc2)[nH]c2ccccc12 | 23.1* | 0.76 | x | x | 2.2 | x
CCCc1[nH]nc2c1C(c1ccc(OC)c(CSC3=NCCS3)c1)C(C#N)=C(N)O2 (stereo not given) | -0.2 | 0.65 | 21.7 | -19.1 | 27.9* | -21.6
O=C(Cc1cscn1)c1ccc(O)cc1O | -0.8 | 0.53 | x | x | 36.2* | -3.0
O=C(Nc1ccc(CCC(=O)N2CCCC2)cc1)c1ncn[nH]1 | -3.1 | 0.54 | 1.1 | -0.1 | 6.0 | 0.2
O=C(C1CC(c2ccccc2O)=NO1)N1CCc2ccccc2C1 (stereo not given) | 0.0 | -0.94 | -10.7 | 4.6 | 47.3* | 1.9
Cc1ccc(-c2cc(-c3ccccc3)no2)c(O)c1 | 5.3* | 0.53 | x | x | 15.2 | x
OCc1ccnc(Cl)c1 | 3.0 | 1.54 | x | x | 4.9 | x
CCOC(=S)NC(=O)c1sc2ccccc2c1Cl | 8.5* | 2.56 | 1.2 | -3.0 | 15.6 | x
O=C(c1ccc(COc2ccc(Cl)cc2)o1)N1CCN(Cc2ccc3c(c2)OCO3)CC1 | 2.5 | -2.62 | 7.8 | -9.8 | 9.9 | -4.1
COC(=O)c1ccc2c(=O)n(CCN3CCOCC3)c(=S)[nH]c2c1 | -1.1 | 1.76 | -11.0 | 8.2 | 2.6 | 8.8
Nc1ncnc2c1ncn2[C@@H]1O[C@H](CO)[C@@H](O)[C@H]1O | -0.8 | 0.18 | x | x | 45.2* | -9.0
CN1CCN(C(=O)C(C(=O)c2ccc(F)cc2)n2ccccc2=O)CC1 (stereo not given) | -0.9 | 0.03 | 8.2 | -9.6 | 4.3 | 2.9
CCOC(=O)NC1(C(F)(F)F)C(=O)NC(C)=C1C(=O)OC (stereo not given) | 0.4 | 0.83 | -7.9 | 9.4 | 16.1 | -6.8
COc1ccc(N2CC(C(=O)Nc3ccccc3C(=O)NCc3ccco3)CC2=O)cc1 (stereo not given) | -2.6 | -0.65 | -9.4 | 8.6 | 35.3* | -2.2
Cn1c(=O)c2c(ncn2CC(=O)NCc2cccnc2)n(C)c1=O | 0.4 | -0.1 | -1.5 | 1.3 | 39.1* | 2.5
O=C(NCc1cccnc1)C1CCN(C(=O)c2ccc(Cl)cc2Cl)CC1 | 0.1 | -0.66 | 7.0 | -3.5 | 35.5* | 14.5
Cc1ccc(NC(=O)c2ccc(-c3nn(C)c(=O)c4ccccc34)cc2)cc1 | 0.9 | -0.81 | 8.3 | -10.9 | 30.6 | -27.5
O=[N+]([O-])c1cc(S(=O)(=O)Nc2ccccc2)ccc1NCc1cccnc1 | 0.9 | 0.81 | x | x | 13.7 | x
COC1(OC)C(=N/O)/C(=N\O)CCC1O (stereo not given) | 10.7* | 1.17 | -0.9 | 0.4 | 12.7 | 12.8
Cn1cccc1/C=C1\SC(=S)N(NC(=O)c2ccccc2)C1=O | -3.1 | -0.79 | x | x | 27.0* | x
SMILES | MRP1 act | sdo1 growth | sEH inh | sEH activator | Measles CPE | MRP resist rev
Cc1nn(C)c(C)c1CN(C)S(=O)(=O)c1ccc(F)cc1 | -2.0 | 0.61 | -5.2 | 7.9 | 4.5 | 16.3
CCN1CCN(C(=O)c2ccc(COc3ccc(Cl)cc3)o2)CC1 | -1.4 | 0.85 | -4.2 | 7.8 | 41.9* | 9.7
CCC(=O)N1CCN=C1SCc1ccccc1 | 5.1* | 1.06 | x | x | 9.3 | -1.6
FC(F)(F)c1cccc(N2CCc3cn[nH]c32)c1 | -2.9 | -0.94 | -6.0 | 6.0 | 38.6* | 11.7
O=C(Nc1nc(COc2ccccc2)cs1)c1ccccc1F | 5.3* | -2.04 | x | x | 9.2 | x
COc1ccc(CC(=O)NCCc2ccc(S(N)(=O)=O)cc2)cc1 | -0.6 | 0.27 | -7.4 | 6.5 | 4.0 | x
COc1ccc2nc(NC(=O)CN(C)S(=O)(=O)c3cccs3)sc2c1 | 0.6 | -0.7 | -18.1 | 14.6 | 2.4 | x
Cc1cccc(N=C2Sc3nc4c(C)c(C)ccc4cc3CN2CCN2CCOCC2)c1 | -5.6 | -1.84 | -3.2 | 3.9 | 30.8* | x
O=C(Oc1cccc(/C=N/Nc2nc(Nc3ccccc3)nc(N3CCOCC3)n2)c1)c1ccco1 | -1.9 | -1.54 | x | x | 19.0* | x
CCc1c(C)nc2ncnn2c1N1CCC(C(=O)Nc2ccccc2)CC1 | -1.5 | 1.1 | 51.2 | -51.5 | 5.0 | -16.4
COC(=O)C(NC(=O)c1ccc(C)cc1)(Nc1cccc(C)n1)C(F)(F)F (stereo not given) | -2.8 | -0.82 | 7.8 | -7.2 | 17.8 | 5.7
COc1ccc(-c2noc(CN3CCN(c4ccccc4)CC3)n2)cc1 | -1.9 | 0.18 | x | x | 9.5 | -4.2
CN(/C(=N/S(=O)(=O)c1cccs1)c1ccccc1)c1ccccc1 | -1.2 | -0.53 | x | x | 29.4* | x
COc1ccc(CNc2oc(-c3cccc4ccccc34)nc2C#N)cc1 | -1.8 | -2.07 | -23.5 | 25.5 | 68.3* | 4.0
O=C(NCC(=O)N(c1ccc2c(c1)OCO2)C(C(=O)NC1CCCC1)c1cccs1)c1ccco1 (stereo not given) | -3.4 | 0.92 | 4.8 | -4.7 | 66.0* | 11.1
O=C(CN(C(=O)Cn1nnc(-c2cccs2)n1)c1ccc2c(c1)OCCO2)NC1CCCCC1 | -2.1 | 0.26 | -7.3 | 5.4 | 17.4 | -10.0
CCOC(=O)c1cc(-c2ccccc2)sc1NC(=O)c1cc(OC)c(OC)c(OC)c1 | -2.7 | -1.05 | x | x | 1.2 | x
CCCc1[nH]nc2c1C(c1cc(OC)cc(OC)c1)C(C#N)=C(N)O2 (stereo not given) | -1.6 | -0.05 | 13.3 | -12.1 | 83.2* | -20.9
COc1ccc(OC)c(-n2c(SCC(=O)NCc3ccco3)nnc2-c2c[nH]c3ccccc23)c1 | -4.6 | -0.13 | -7.9 | 6.5 | 13.9 | 25.2
Cc1ccc(C2N(c3nccs3)C(=O)C3CCCN32)cc1 (stereo not given) | -1.1 | -0.32 | 1.5 | 0.2 | 1.5 | -12.0
O=C(NCc1ccc2c(c1)OCO2)c1cc2ccccc2o1 | 0.0 | -0.64 | 10.5 | -8.1 | 18.8 | x
CCn1c(CNC(=O)COc2ccc(C(C)C)cc2)nnc1SCC(=O)Nc1ccccc1F | -0.3 | 0.22 | 27.4 | -25.9 | 8.1 | x
O=C(NCCN1CCOCC1)c1ccc([N+](=O)[O-])cc1[N+](=O)[O-] | -1.4 | 0.78 | -17.1 | 19.8 | 2.6 | x
Cc1ccc(Cn2ccc(NC(=O)c3nc4ncccn4n3)n2)cc1 | -0.4 | 0.05 | 5.1 | -6.9 | 39.4* | 7.3
CNC(=O)c1cc2cc(OC)ccc2oc1=O | 0.0 | 0.41 | 3.5 | -2.1 | 20.1 | 1.0
CC(C)CCC(C)N=Cc1c(O)n(Cc2ccccc2)c(=O)c2ccccc12 (stereo not given) | -0.5 | -0.44 | -4.0 | 6.2 | 1.4 | -4.5
O=C(CSCc1ccccc1)Nc1ccc(F)c(F)c1 | 4.7* | 0.2 | x | x | 5.6 | x
O=C(NCc1ccccc1Cl)c1ccc(Cn2cc(C(F)(F)F)ccc2=O)cc1 | -1.4 | 0.69 | 88.0* | -87.7 | 6.3 | x
COc1cc(NC(=O)C2CCCCC2)c(OC)cc1NC(=O)CN1CCCCC1 | 0.6 | 0.21 | -17.8 | 16.6 | 47.4* | -9.7
FC(F)(F)c1ccc(Cl)c(N/N=C/c2ccc(N3CCOCC3)s2)c1 | -3.1 | -0.09 | x | x | 4.0 | x
